Screening results from PubChem.
Sampled rows, rich in hits. Any-hit rate of the full collection: about 10%.
GPT2 inh = Primary qHTS assay for inhibitors of Glutamate pyruvate transaminase 2 (GPT2); actives 0.25% (n = 100,000); Recombinant GPT2, coupled pyruvate oxidase/HRP Amplex Red fluorescence; Potency, µM (series often up to 57.7 µM), without a hit: at the highest dose activity change, negative = inhibition, hits mostly inhibitors; further: nearly all actives have a fitted effect of over 60% in size
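Recombinant GPT2 (10ng/uL) with 250uM a-KG and 2mM L-alanine, 30 min at room temperature, in HEPES pH 7.5 buffer. Pyruvate detected by pyruvate oxidase/HRP/Amplex Red fluorescence after 30 min in the dark; AOA (50uM) as positive control.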
NIH3T3 tox = Cytotoxic Profiling in NIH 3T3 Cell Line of Diverse Libraries Using Quantitative High-Throughput Screening | NIH 3T3 viability, CellTiter-Glo ATP luminescence, 48-72 h | Potency, µM (series often up to 96.7 µM), without a hit: at the highest dose activity change, negative = cytotoxicity, actives largely listed as inhibitors | actives 4.3% (n = 94,000) | AID 1345082, 2018; further: nearly all actives have a fitted effect of over 55% in size
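Mouse fibroblast NIH 3T3 cells, 400 per well, received compound via pintool and were incubated for 48 or 72 hr prior to CellTiter-Glo ATP luminescence measurement.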
FLuc inh = Firefly luciferase inhibition profiling of diverse chemical library using quantitative high-throughput screening | Luciferin 4-monooxygenase (Photinus pyralis), P08659 | purified P. pyralis luciferase, luminescence, biochemical | Potency, µM (series often up to 115 µM), usual class: inhibitors | actives 2.5% (n = 76,000) | AID 1347043, 2019; further: nearly all actives have a fitted effect of over 65% in size
Target sequence (P08659 whole entry, looked up): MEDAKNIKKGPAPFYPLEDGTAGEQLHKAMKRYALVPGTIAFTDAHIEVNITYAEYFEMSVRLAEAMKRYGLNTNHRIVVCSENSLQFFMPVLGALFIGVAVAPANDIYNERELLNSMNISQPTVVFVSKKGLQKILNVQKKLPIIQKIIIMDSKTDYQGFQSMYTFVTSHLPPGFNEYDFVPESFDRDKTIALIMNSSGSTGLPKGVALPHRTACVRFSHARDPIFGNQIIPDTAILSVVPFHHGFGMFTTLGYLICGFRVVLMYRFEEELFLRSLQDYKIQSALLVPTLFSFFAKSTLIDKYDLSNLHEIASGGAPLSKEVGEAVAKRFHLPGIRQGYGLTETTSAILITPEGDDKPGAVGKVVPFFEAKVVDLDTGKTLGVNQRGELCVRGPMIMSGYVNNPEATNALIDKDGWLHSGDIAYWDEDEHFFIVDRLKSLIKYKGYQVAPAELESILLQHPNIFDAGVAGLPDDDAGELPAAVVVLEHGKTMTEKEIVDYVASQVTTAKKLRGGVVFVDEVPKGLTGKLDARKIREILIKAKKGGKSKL
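Inhibitors were tested against purified firefly luciferase in a biochemical, low-substrate format (both substrates at 10uM) and luminescence measured with a CCD imager.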
HEK cytotox = Cytotoxic Profiling in HEK 293 Cell Line of Diverse Libraries Using Quantitative High-Throughput Screening; HEK 293 viability, ATP luminescence (CellTiter-Glo), 48-72 h; Potency, µM (doses to about 115 µM), for the others: at the highest dose activity change, negative = cytotoxicity, usual class: inhibitors; actives 6.6% (n = 94,000); AID 1345083, 2018; further: nearly all actives have a fitted effect of over 60% in size
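Cells seeded first (HEK 293, 250 cells/well), then compound added by pintool. Incubation ran 48 or 72 hr at 37 degree Celsius. CellTiter-Glo was added and luminescence imaged after 10 min at room temperature.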
NPR1 antag = Natriuretic polypeptide receptor (hNpr1) antagonism - Primary qHTS | HEK293 hNpr1 GloSensor cGMP, ANP-stimulated luminescence | Potency, µM (top dose mostly 46.3 µM), without a hit: at the top dose activity change, negative = inhibition, actives largely listed as inhibitors | actives 1.6% (n = 76,000) | AID 1347048, 2019; calls by dose curve; further: nearly all actives have a fitted effect of over 60% in size
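Compound pre-incubated 30 min at room temperature on GloSensor-loaded HEK293 cells stably carrying hNpr1 and the pGS-40F cGMP biosensor. Stimulation uses hNppA at 0.1 nM final; luminescence is taken at baseline and 20 min post-agonist.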
An asterisk follows results filed as active; i = inactive; ? = inconclusive; · = not tested or not shown; [ ] = another dose, or the depositor's remark. Unless noted, the call rests on the fitted dose curve; in most records, active means well fitted curve in the direction sought with a large enough effect; inconclusive means small, poorly fitted or top-dose-only effect, or another doubt; inactive means no such curve, though single readings can be large; an effect the other way counts as inactive or inconclusive. On the % scale 0 is the no-effect control and ±100 the full control effect; potency means the concentration at half of the fitted maximal effect.

SMILES	GPT2 inh	NIH3T3 tox	FLuc inh	HEK cytotox	NPR1 antag
COc1ccc2[nH]c3c(c2c1)CCNC31CCN(C(=O)c2cnc(C)cn2)CC1	i	-3%	i	?	9%
CC1=C[C@@H](CNC(=O)C2CCC2)[C@H](C(C)C)C[C@H]1Cc1nc2ccc(F)cc2[nH]1	?	40µM*	i	28µM*	?
COc1ccc(C(=O)N2CCCN(C)c3ccccc32)c(C)c1	i	?	i	45µM*	-2%
O=c1cc(N2CCOCC2)oc2c(-c3ccccc3F)nccc12	1%[88.5 µM]	8.9µM*	i	?	15%[70.6 µM]
O=C1c2cnc(-c3cc(F)cc(F)c3)nc2OCCN1Cc1ccccc1	i	?	45µM*	?	-8%[70.6 µM]
Cc1noc2c(-c3cccnc3NC3CCN(C)CC3)cc(-c3ccccc3)nc12	i	32µM*	i	63µM*	2%[70.6 µM]
COC[C@@H]1CN(c2cnccn2)C[C@H]1C(=O)NCCc1ccncc1	-16%	-11%	i	3%	8%
O=C(C1CCN(c2nccc(Nc3ccccc3Cl)n2)CC1)N1CCN(Cc2ccccc2)CC1	i	32µM*	·	?	·
COc1ccc(OC)c(NC(=O)Cn2cccc2-c2nc(-c3ccc4c(c3)OCO4)no2)c1	4%	?	i	35µM*	-13%
Cc1ccccc1CN1CCc2nc(C(=O)NCCOc3ccccc3)oc2CC1	-14%[88.5 µM]	?	i	?	-25%[70.6 µM]
COc1ccccc1-c1ccc(CN2CCCCC2C(=O)NCc2ccc3c(c2)OCO3)cc1 (centres undefined)	·	?	·	25µM*	·
Cn1cc(CN2CCCC(CCc3cccc(C(F)(F)F)c3)C2)cn1 (centres undefined)	-11%	?	i	?	1%
O=C(NC1CCCCCC1)C1CCCN(c2ccnc3ccnn23)C1 (centres undefined)	i	?	·	79µM*	·
Cc1ccsc1-c1[nH]nc2ncc(-c3ccc(F)cc3)nc12	-3%[88.5 µM]	?	i	71µM*	-10%[70.6 µM]
CCOc1cc(C(=O)NC2CCN(c3cc(-c4ccc(F)cc4)[nH]n3)C2)cc(OCC)c1OCC (centres undefined)	0%	25µM*	i	35µM*	1%
CCOc1ccc2c(n1)CCN(C(=O)c1ccc(C)cc1)C2	-1%	-20%	i	-8%	-11%
COc1ccc(CN2C(=O)[C@@H]3C[C@@H](O)CN3C3(CN(Cc4cnc5ccccc5c4)C3)C2=O)cc1	3%	-1%	i	i	1%
O=C(NCCc1cccs1)c1ccc(Cn2ccn3nc4c(c3c2=O)CCCC4)cc1	-5%	?	i	?	-23%
Cc1ccc(-c2nc(C(=O)NCc3ccc(Cl)cc3)no2)cc1	0%	-24%	i	-6%	2%
Oc1cccc(-c2cc(-c3ccncc3)c3cncn3c2)c1	-4%[88.5 µM]	?	i	?	-18%[70.6 µM]
O=C(NC[C@H]1Cn2c(-c3ccc4c(c3)OCO4)cnc2CO1)c1ccc2c(c1)OCO2	-17%[88.5 µM]	28µM*	?	63µM*	-27%[70.6 µM]
C=C(C)[C@@]1(O)C[C@@]2(C)C(=CC1=O)CC[C@@H](O)[C@@H]2C	i	·	·	·	·
Cc1nccn1-c1ccc(NC(=O)C2CCCN(c3ncccc3C#N)C2)cc1 (centres undefined)	i	?	i	40µM*	-20%
Cc1c(Cl)cccc1NC(=O)c1cnc(-c2ccccc2)nc1-c1ccncc1	i	35µM*	i	?	?
NCCC(=O)N1CCC2(CC1)CN(C(=O)c1ccc(Cl)cc1)CCO2	i	i	·	0%	·
SMILES	GPT2 inh	NIH3T3 tox	FLuc inh	HEK cytotox	NPR1 antag
Cc1cc(C)cc(-c2ccc(CN3CCCC(NC(=O)Cc4ccc(F)cc4)C3)cc2)c1 (centres undefined)	3%	?	·	32µM*	·
COc1cccc(CN2CCCC(Cc3ncc(C)n3Cc3ccccc3)C2)c1OC (centres undefined)	i	?	i	50µM*	-23%
CCNC(=O)[C@@H]1CCCN1[C@@H](C(=O)NC)c1ccc(OC)cc1	-5%[88.5 µM]	-1%[138 µM]	i	-3%[172 µM]	0%[70.6 µM]
CCc1nc2c(c(-c3ccc(Cl)cc3)n1)CN(C(=O)COC)CC2	i	-24%	i	-18%	12%
CC1CCC2(C)CCC3(C)C(=CCC4C5(C)CCC(O)C(C)(C(=O)O)C5CCC43C)C2C1C (centres undefined)	-8%[27.3 µM]	·	·	·	·
N#Cc1cccc(OCc2nnc(C(=O)N3CCC[C@@H]3c3nc4ccccc4[nH]3)n2-c2ccccc2)c1	-7%	?	i	-13%	-17%
Fc1ccc(CN2CCNc3cnc(-c4ccccc4)cc3C2)cc1F	-3%[88.5 µM]	79µM*	i	?	-2%[70.6 µM]
COc1ccccc1-c1ccc(CN2CCC(NC(=O)N(C)C)C2)cc1 (centres undefined)	·	-20%	·	?	·
O=C(c1cccc2c1CCN2C(=O)Nc1ccccc1)N1CCN(c2ccccc2)CC1	i	-17%	28µM*	?	-24%
CN1CC(=O)N(c2ccccc2)Cc2c1ncnc2N1CCC(O)CC1	?	-30%	i	-19%	-11%
COc1ccccc1-c1ncc2c(n1)OCCN(Cc1ccc(F)cc1F)C2=O	-17%[88.5 µM]	?	i	-35%[172 µM]	-3%[70.6 µM]
COCCOC1CCOC2(CCN(C(=O)c3cccs3)CC2)C1 (centres undefined)	-1%	i	i	7%	7%
O=C(NCc1ccncc1)c1cc(C2CC2)nc2c1c(C1CCCN1)nn2-c1ccccc1 (centres undefined)	1%	20µM*	·	45µM*	·
C[C@](N)(Cc1ccc(O)c(O)c1)C(=O)O	7.9µM*	·	·	·	·
O=C(Nc1ccc(Cl)cc1)NC1CCCN(c2nc3ncccc3o2)C1 (centres undefined)	2%	?	i	?	-15%
Cc1ccc2nc(C(=O)N(C)Cc3cn[nH]c3-c3ccc(F)cc3)cn2c1	-2%	-21%	i	-4%	2%
O=C(NCCc1ccncc1)c1cccc2c1CCN2C(=O)Nc1ccc(F)cc1	-5%	?	0.25µM*	?	3.5µM*
COc1ccc(-c2noc([C@@H]3Cc4nc[nH]c4CN3Cc3ccc(C)cc3)n2)cc1	3%[88.5 µM]	?	63µM*	89µM*	-25%[70.6 µM]
